A short description of test [1]: qHTS for Inhibitors of the Functional Ribonucleoprotein Complex (vRNP) of Lassa (LASV) Arenavirus: LASV Primary Screen - GLuc reporter signal (AID 1347082; calls by dose curve; tested in HEK293 reporter line; note: nearly all actives have a fitted effect of over 60% in size; note: potency is the fitted concentration of half-maximal effect; for activity change, negative = inhibition: % is set by controls: 0 for no effect and ±100 for the full control effect). (In general: Quantitative high-throughput screening tests each substance at several concentrations.)
The target in test [2] is Nucleoprotein (Lymphocytic choriomeningitis virus (strain Armstrong)) (UniProt P09992). As to the kind of experiment: qHTS for Inhibitors of the Functional Ribonucleoprotein Complex (vRNP) of Lymphocytic Choriomeningitis Arenaviruses (LCMV): LCMV Primary Screen - GLuc reporter signal (AID 1347086). For activity change, negative = inhibition: % is set by controls: 0 for no effect and ±100 for the full control effect. Note: nearly all actives have a fitted effect of over 70% in size. Note: potency is the fitted concentration of half-maximal effect.
Test [3] can be described thus: Primary qHTS for inhibitors of SARS-S pseudo-typed particle cell entry (AID 1479145). For activity change, negative = inhibition: % is set by controls: 0 for no effect and ±100 for the full control effect. Note: nearly all actives have a fitted effect of over 45% in size.
Test [4] can be described thus: Primary qHTS for Huh7 cytotoxicity: counterscreen for inhibitors of MERS-S pseudotyped particle cell entry (AID 1479147). Note: % is set by controls: 0 for no effect and ±100 for the full control effect. The conditions noted are these: outcome: dose series up to 57.1 µM unless noted.
Test [5] is described as follows: Primary qHTS for Vero E6 cytotoxicity: counterscreen for inhibitors of SARS-S pseudo-typed particle cell entry (AID 1479150). The conditions noted are these: outcome: dose series up to 57.1 µM unless noted.
Test [6] is described as follows: Cytotoxicity counterscreen for inhibitors of SARS-CoV-2 cell entry (AID 1645845). Note: nearly all actives have a fitted effect of over 50% in size. Note: potency is the fitted concentration of half-maximal effect. An outline of the steps: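 ATP-content luminescence (ATPLite 1step, 15 min RT) read after 48 h compound exposure of Expi293F cells stably expressing human ACE2; normalized to cells-only wells and media-only wells.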
(In general: Counterscreens check selectivity or assay interference.)

Test [7] can be described thus: Primary qHTS to identify inhibitors of SARS-CoV-2 cell entry (AID 1645846). Note: nearly all actives have a fitted effect of over 45% in size. Note: potency is the fitted concentration of half-maximal effect. The following applies: activity change, negative = inhibition: at 57.1 µM (top of the series) unless noted. The method, boiled down:
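Luminescence readout (Bright-Glo luciferase) 48 h after pseudoparticle addition. HEK293-ACE2 cells, 1500/well; compound pre-incubation 1 h; Normalized to spike PP and bald PP.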

Test [8] in a line: Inducers of the Endoplasmic Reticulum Stress Response (ERSR) in human glioma: Validation (AID 504836; active = well fitted curve in the direction sought with a large enough effect; an effect the other way counts as inactive or inconclusive; note: 0% is about no effect). The method, boiled down:
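ERSR induction read as luciferase luminescence (Bright-Glo, 10 min at room temperature) in stably transfected human U87-MG glioma cells exposed to compounds for 16 h, using GRP78 as sensor.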

A short description of test [9]: Primary qHTS for inhibitors of MERS-S pseudo-typed particle cell entry (AID 1479149). Note: nearly all actives have a fitted effect of over 60% in size.
The nature of test [10]: Validation screen for inhibitors of Lassa infection (AID 463096). Note: potency is the fitted concentration of half-maximal effect.
A short description of test [11]: VSVG counterscreen qHTS to identify inhibitors of SARS-CoV-2 cell entry (AID 1645847). Note: nearly all actives have a fitted effect of over 65% in size. Note: potency is the fitted concentration of half-maximal effect. An outline of the steps: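 HEK293-ACE2 cells (Expi293F stably expressing human ACE2) were pretreated with compound for 1 h at 37 °C, then infected with MLV-based VSV-G pseudotyped particles for 48 h. Luciferase luminescence was normalized to VSV-G PP and bald PP wells.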
In test [12] the target is Alpha-galactosidase (Coffea arabica) (UniProt Q42656). As to the kind of experiment: Counterscreen for Glucocerebrosidase Inhibitors: qHTS Assay for Coffee Bean alpha-Galactosidase at pH 4.5 (AID 957; active = well fitted curve in the direction sought with a large enough effect; an effect the other way counts as inactive or inconclusive;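 note: plate controls were enzyme alone for no effect and no enzyme for full effect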). The method, boiled down:
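Fluorogenic qHTS at pH 4.5 (citrate buffer with Tween-20): 2 nM enzyme, 80 uM 4-MU-alpha-galactoside substrate, compound titrated 0.7 nM to 77 uM, 20 min room temperature. Glycine/NaOH stop; 4-MU read Ex 365/Em 440; Hill-equation AC50 against no-enzyme and enzyme controls.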

Test [13] has the same target. Kind of test: Counterscreen for Glucocerebrosidase Inhibitors: qHTS Assay for Coffee Bean alpha-Galactosidase at pH 5.9 (AID 998; active = well fitted curve in the direction sought with a large enough effect; an effect the other way counts as inactive or inconclusive;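 note: plate controls were uninhibited enzyme for no effect and no-enzyme basal signal for full effect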). An outline of the steps:
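Fluorogenic 4-MU substrate hydrolysis, 80 uM substrate and 2 nM coffee bean alpha-galactosidase, pH 5.9 citrate buffer, 20 min at room temperature, then NaOH/glycine stop. Titration 0.7 nM–77 uM, normalized to no-enzyme and enzyme controls, AC50 via Hill equation.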

A short description of test [14]: qHTS for Inhibitors of the Functional Ribonucleoprotein Complex (vRNP) of Lassa (LASV) Arenavirus: Viability assay - alamar blue signal for LASV Primary Screen (AID 1347083; calls by dose curve; tested in HEK293 reporter line; note: % is set by controls: 0 for no effect and ±100 for the full control effect; nearly all actives have a fitted effect of over 80% in size).
Test [15] can be described thus: Confirmatory qHTS to identify inhibitors of SARS-CoV-2 cell entry (AID 1645844). Note: potency is the fitted concentration of half-maximal effect; nearly all actives have a fitted effect of over 45% in size. An outline of the steps: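 Luminescence entry read-out after 48 h: spike-pseudotyped MLV particles (Wuhan-Hu-1, 19-aa C-terminal truncation) added to compound-pretreated (1 h) HEK293-ACE2 cells; Data were normalised to bald PP and spike PP wells.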

Where “and” joins values, the source holds several entries; their conditions need not be identical. Identical values can stand only once. Inconclusive results are not listed. Calls of active or inactive are those of the source. Unless noted, calls come from the whole dose curve.

Nucleoprotein (Lymphocytic choriomeningitis virus (strain Armstrong)), sequence (P09992 whole entry, looked up): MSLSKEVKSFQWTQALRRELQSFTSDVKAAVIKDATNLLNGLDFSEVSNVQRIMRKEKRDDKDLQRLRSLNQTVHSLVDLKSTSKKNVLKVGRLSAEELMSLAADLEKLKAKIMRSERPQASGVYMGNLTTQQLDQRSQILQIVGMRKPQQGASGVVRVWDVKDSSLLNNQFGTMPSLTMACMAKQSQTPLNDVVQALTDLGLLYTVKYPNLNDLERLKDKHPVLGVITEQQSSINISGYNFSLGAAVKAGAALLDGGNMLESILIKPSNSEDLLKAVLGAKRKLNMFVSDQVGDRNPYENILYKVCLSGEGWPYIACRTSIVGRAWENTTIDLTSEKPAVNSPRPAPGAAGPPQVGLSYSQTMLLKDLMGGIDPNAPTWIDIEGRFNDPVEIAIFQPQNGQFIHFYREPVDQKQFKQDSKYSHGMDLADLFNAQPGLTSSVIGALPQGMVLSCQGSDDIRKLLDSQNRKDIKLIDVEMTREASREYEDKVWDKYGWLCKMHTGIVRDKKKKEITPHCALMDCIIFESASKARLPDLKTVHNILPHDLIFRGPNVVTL
Alpha-galactosidase (Coffea arabica), sequence (Q42656 whole entry, looked up): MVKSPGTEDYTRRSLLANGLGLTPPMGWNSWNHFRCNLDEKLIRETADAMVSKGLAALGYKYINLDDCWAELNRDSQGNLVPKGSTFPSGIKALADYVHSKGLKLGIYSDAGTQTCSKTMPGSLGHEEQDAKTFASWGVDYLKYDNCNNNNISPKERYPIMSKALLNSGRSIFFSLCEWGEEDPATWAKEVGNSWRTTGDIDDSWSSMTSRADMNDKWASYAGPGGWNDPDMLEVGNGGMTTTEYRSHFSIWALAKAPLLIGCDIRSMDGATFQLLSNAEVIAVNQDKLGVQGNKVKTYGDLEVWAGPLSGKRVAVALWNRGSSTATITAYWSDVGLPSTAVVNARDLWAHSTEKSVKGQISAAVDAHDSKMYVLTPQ

On to `CC(C)(C)c1nc(-c2cccc(NS(=O)(=O)c3c(F)cccc3F)c2F)c(-c2ccnc(N)n2)s1`, for which the Potency result in [1], in [2], in test [3] and in [6] was “inactive” in each case. The outcome in test [4] and in [5] was inactive. In [7], the Potency is 28.2 µM (active).
`Nc1ncnc2n[nH]c(Nc3ccc(F)cc3)c12`: the compound was classed as inactive in [8]. For the same compound, the Potency entry in test [1] and in test [2] was “inactive” each time.
For `CN1CCc2c(n(Cc3ccc(C(=O)NO)cc3)c3ccccc23)C1`, the Potency entry in [1] and in test [2] was “inactive” each time. Besides, the Potency in test [6] was 31.6 µM (active).
On to `O=c1cccc2c1c1cc[nH]c3ccc(=O)n2c31`, for which the Potency entry in [1] and in test [2] was “inactive” each time.
For the compound `O=C(O)c1c(Cl)c(Cl)c(Cl)c(Cl)c1-c1c2cc(I)c(=O)c(I)c-2oc2c(I)c(O)c(I)cc12`, the Potency entry in test [1], in test [3], in test [9] and in test [6] was “inactive” throughout. The call in [4] was inactive.
In the case of `N=c1ccn2c(n1)O[C@H]1[C@@H](O)[C@@H](CO)O[C@H]12`, the Potency entry in test [1], in [2] and in test [6] was “inactive” in each case. For the same compound, the Potency in test [7] is 10 µM (active).
`COc1ccc2nc3cc(Cl)ccc3c(Nc3cc(CN4CCCC4)c(O)c(CN4CCCC4)c3)c2n1`: the Potency result in [1] and in test [2] was “inactive” throughout.
Turning to `CCc1cccc(CC)c1NC(=O)N1Cc2[nH]nc(NC(=O)c3ccc(N4CCN(C)CC4)cc3)c2C1`, the Potency entry in test [1] and in test [2] was “inactive” in each case.
On to `CC(C)(C)NC(=O)Nc1cccc(Nc2ncc(F)c(NC(C)(C)CO)n2)c1`, for which the Potency result in test [1] and in test [2] was “inactive” in each case.
With `O=C1CSC(=O)N1C(CCc1ccncc1)COc1ccc(-c2cccc([N+](=O)[O-])c2)cc1` (stereo unspecified), the results for the Potency in test [1] and in [2] were 17.2 µM (active) and 7.69 µM (active), respectively.
Regarding `COc1c2ccoc2c(OCC=C(C)C)c2oc(=O)ccc12`, the Potency result in test [1] and in test [2] was “inactive” throughout.
For the compound `O=C(NOCC(O)CO)c1cc(Br)c(F)c(F)c1Nc1ccc(I)cc1F` (stereo unspecified), the Potency entry in test [1] and in test [2] was “inactive” in each case. Further, the activity change, negative = inhibition in [7] was -16.5%.
Turning to `Nc1ncnc2nc(-c3ccc(N4CCOCC4)nc3)cc(-c3cccc(Br)c3)c12`, the Potency result in [1], in test [2] and in test [6] was “inactive” throughout. Moreover, in [7], the activity change, negative = inhibition was -21.9%.
In the case of `CC(=O)O[C@H]1C(=O)[C@@]2(C)C([C@H](OC(=O)c3ccccc3)[C@]3(O)C[C@H](OC(=O)[C@H](O)[C@@H](NC(=O)c4ccccc4)c4ccccc4)C(C)=C1C3(C)C)[C@]1(OC(C)=O)CO[C@@H]1C[C@@H]2O` (stereo partly specified), the Potency result in [10], in [1], in test [2] and in test [9] was “inactive” in each case. In addition, the compound was classed as inactive in [4] and in test [5]. Also, in [7], the activity change, negative = inhibition was -37.1% and -87.7%. In addition, the Potency in test [11] was 0.0681 µM (active).
Regarding `CN(C)c1nc2c(Br)c(Br)c(Br)c(Br)c2[nH]1`, the compound was called inactive in [12], in test [13] and in test [8]. The Potency entry in test [10], in test [1] and in [2] was “inactive” in each case.
Take `CCC[C@H]1NC(=O)[C@H](C)N(C)C(=O)C(C)(C)C(=O)C(C)NC(=O)[C@H](Cc2ccc(OC)cc2)N(C)C(=O)[C@H](C(C)C)N(C)C(=O)CNC(=O)[C@H](CC(C)C)N(C)C(=O)CNC(=O)[C@H]([C@@H](C)CC)OC(=O)[C@H]1C` (stereo partly specified): the Potency entry in test [1] and in test [2] was “inactive” each time.
As to `CNC(=O)[C@H](CC1=CN=C2C=CCC=C12)NC(=O)[C@@H](CC(=O)NO)CC(C)C`, the Potency in test [1] was 15.3 µM (active); in [2], 3.43 µM (active).
As for `COc1ccc(CN2CCc3cc(OC)c(OC)cc3C2)cc1O`, the Potency result in test [1] and in test [2] was “inactive” each time.
For the compound `Cc1ccc(/C=N/NC(=O)c2ccccc2Oc2ccccc2)o1`, the Potency entry in test [1], in test [2], in test [6] and in test [7] was “inactive” in each case.
Take `c1nc2nc(Nc3ccc(N4CCOCC4)cc3)nc(NC3CCCCC3)c2[nH]1`: the Potency entry in test [1] and in test [6] was “inactive” each time.
Turning to `CCCCC[C@H](CC(=O)NO)C(=O)N[C@H](C(=O)N1CCC[C@H]1CO)C(C)C`, the Potency entry in test [10] and in [1] was “inactive” each time. Moreover, the result in test [8] was inactive.
For the compound `C[C@]12CC[C@H](O)CC1=CCC1C2CC[C@]2(C)C(n3cnc4ccccc43)=CCC12` (stereo partly specified), the Potency entry in [1], in [6] and in test [7] was “inactive” in each case.
As for `CN1CCCC1CCOC(C)(c1ccccc1)c1ccc(Cl)cc1` (stereo unspecified), the Potency in test [10] was 10 µM (active). In addition, the compound was called inactive in test [8]. Moreover, the Potency result in test [1] was “inactive”.
Consider `O=c1cc(-c2ccccc2)[nH]c2nc(Cl)ccc12`, for which the outcome in [12], in test [13] and in [8] was inactive. In addition, the Potency result in test [10] and in test [1] was “inactive” each time.
On to `CC(C)ON([C@@H](C(=O)NO)C(C)C)S(=O)(=O)c1ccc(-c2ccccc2)cc1`, for which the call in [8] was inactive. In addition, in test [1], the Potency entry is “inactive”.
For the compound `COC(=O)Nc1nc2ccc(C(=O)c3ccc(F)cc3)cc2[nH]1`, the Potency entry in test [1] and in test [6] was “inactive” throughout. Also, the Potency in test [7] is 1.26 µM (active); in test [11], 0.961 µM (active).
Turning to `COc1cc(C)c(Sc2cnc(NC(=O)c3ccc(CNC(C)C(C)C)cc3)s2)cc1C(=O)N1CCN(C(C)=O)CC1` (stereo unspecified), the Potency is 24.3 µM (active) in test [1] and 3.83 µM (active) in [11].
Turning to `COCCOc1nc(-c2ccc(Cl)c(Cl)c2)n(-c2ccc(NC(=O)CCl)cc2)n1`, the Potency result in [14] was “inactive”.
Turning to `CCOC(=O)C1=C(C)NC(C)=C(C(=O)OCC)C1c1c(F)c(F)c(F)c(F)c1F`, the call in [8] was inactive. In test [1], the Potency result is “inactive”.
Regarding `CC[C@H](C)C(=O)O[C@H]1CCC=C2C=C[C@H](C)[C@H](CC[C@@H]3C[C@@H](O)CC(=O)O3)[C@H]21`, the outcome in test [8] was inactive. Further, the Potency entry in test [1], in [6] and in test [11] was “inactive” each time. Moreover, the activity change, negative = inhibition in [7] is -51.5%.
Turning to `O=C(NC1CC1)c1cccc(-c2ccc3c(NC(=O)C4CC4)n[nH]c3c2)c1`, in test [1], the Potency result was “inactive”. Moreover, the Potency is 17.1 µM (active) in test [15], 7.94 µM (active) in test [7] and 15.2 µM (active) in [11].
Take `Cc1cc(Nc2ncnc3ccc(-c4ccc(CNCCS(C)(=O)=O)o4)cc23)ccc1Oc1ccn2ncnc2c1`: in test [1], the Potency was 15.3 µM (active). In addition, the Potency result in [6] and in [7] was “inactive” each time.
Take `CNCCc1cnc(CCC(c2ccccc2)c2ccccc2)[nH]1`: the outcome in test [8] was inactive. In test [1], the Potency result was “inactive”.

Source of the values: PubChem BioAssay (NCATS).
